High-throughput results: PubChem, National Center for Advancing Translational Sciences (NCATS)
Compounds with a hit are over-represented: about 3.7% of the library has one in this group of screens.
TGFb SMAD3 inh = blocks TGF-b signaling. HepG2 CAGA-GFP TGF-b/SMAD3 reporter, GFP fluorescence, 18 h; TGF-beta stimulated, 500 pg/mL final. Potency, µM (top dose mostly 46.1 µM), most hits filed as inhibitors. 410,000 tested, 1.2% active; further: nearly all actives have a fitted effect of over 65% in size
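HEPG2 CAGA-GFP cells (1000/well, DMEM with 1% FBS) were pre-incubated 2 h at 37 degrees C, given compound by pin tool, then stimulated with TGF-beta at 500 pg/mL final for 18 h before per-cell GFP fluorescence imaging.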
GLP-1R inv ag = inverse agonists of human GLP-1 receptor. P43220. HEK293 GLP-1R CRE-luciferase, luminescence, 24 h; GLP-1R form is constitutively active. Potency, µM (doses to about 38.3 µM), most hits filed as inhibitors. 410,000 tested, 1.6% active. AID 624417; further: nearly all actives have a fitted effect of over 55% in size
Target sequence (P43220 whole entry, looked up): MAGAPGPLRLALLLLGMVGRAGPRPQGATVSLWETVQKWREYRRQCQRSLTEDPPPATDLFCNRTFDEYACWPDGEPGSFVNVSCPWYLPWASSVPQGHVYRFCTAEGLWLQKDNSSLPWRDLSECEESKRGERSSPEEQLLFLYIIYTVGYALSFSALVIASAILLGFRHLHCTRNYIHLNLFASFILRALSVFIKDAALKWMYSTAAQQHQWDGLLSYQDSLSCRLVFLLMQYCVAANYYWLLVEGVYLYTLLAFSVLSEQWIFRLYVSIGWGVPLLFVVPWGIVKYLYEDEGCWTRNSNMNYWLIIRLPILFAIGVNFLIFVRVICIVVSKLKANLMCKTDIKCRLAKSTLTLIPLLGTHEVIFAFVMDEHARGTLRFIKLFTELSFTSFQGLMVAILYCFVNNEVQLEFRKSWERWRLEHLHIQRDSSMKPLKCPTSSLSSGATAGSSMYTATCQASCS
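Inverse agonists were sought by their lowering of basal cAMP reporter luciferase output in HEK293 cells stably carrying constitutively active human GLP-1R, after 24 h compound treatment.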
ATXN2 expr inh = inhibitors of ATXN2 expression; Potency, µM (titrated, usually from 57 µM), most hits filed as inhibitors; 360,000 tested, 0.72% active; HEK-293 ATXN2-luciferase reporter, luminescence, 24 h; further: nearly all actives have a fitted effect of over 55% in size
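ATXN2-luciferase reporter cells (luciferase flanked by upstream and downstream ATXN2 gene portions) were treated 24 h at 37 °C with compounds at up to 57 uM. SteadyGlo luminescence gave expression; GF-AFC fluorescence gave viability.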
GLP-1R agonist = GLP-1 receptor (human) agonism; 380,000 tested, 0.007% active; Potency, µM (doses to about 45.6 µM), actives largely listed as activators; HEK293 GLP-1R CRE-luciferase, luminescence, 4-6 h; cells express a hypersensitive GLP-1R form
HepG2 tox-1 = counter-screen for TGF-b inhibitors: cytotoxicity in HepG2 cells. HepG2 CAGA-GFP viability, ATP luminescence, 18 h. Potency, µM (titrated, usually from 46.1 µM), usual class: cytotoxic. 410,000 tested, 0.76% active. AID 588856
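CellTiter-Glo luminescence gave cytotoxicity after 18 hours at 37 degrees C. The cells were HepG2 CAGA-GFP in 1% FBS DMEM, stimulated with 500 pg/mL TGF-beta after compound addition. %Activity was normalised to no-cell wells (complete cell-killing) and DMSO (no toxicity), and curves were fitted and classified.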
ATXN viability = reduces viability in counter-screen for ATXN expression inhibitors; S2 cells (HEK-293 line with an ATXN2-luciferase reporter) viability, CellTiter-Fluor protease fluorescence, 24 h; 400,000 tested, 0.49% active; Potency, µM (doses to about 56.7 µM), most hits filed as cytotoxic; further: nearly all actives have a fitted effect of over 40% in size
TGFb confirm = TGF-b pathway inhibition, cherry-pick retest | shares compounds with TGFb SMAD3 inh | HepG2 CAGA-GFP TGF-b reporter, GFP fluorescence, 18 h; cells stimulated with TGF-beta, 500 pg/mL | Potency, µM (top dose mostly 46.1 µM), actives largely listed as inhibitors | 1,600 tested, 63% active; further: nearly all actives have a fitted effect of over 65% in size
HepG2 tox-2 = HepG2 cytotoxicity, TGF-b inhibitor counterscreen. 1,600 tested, 27% active. HepG2 CAGA-GFP viability, ATP luminescence, 18 h; cells stimulated with TGF-beta, 500 pg/mL. shares compounds with TGFb SMAD3 inh. Potency, µM (highest dose often 46.1 µM), usual class: inhibitors; further: nearly all actives have a fitted effect of over 70% in size
CCL64 TGFb inh = TGF-b inhibition, CCL64 orthogonal assay. shares compounds with TGFb SMAD3 inh. CCL64 CAGA-GFP reporter, TGF-b stimulated, GFP fluorescence, 18 h. Potency, µM (doses to about 46.1 µM), actives largely listed as inhibitors. 1,600 tested, 41% active. AID 720536; further: nearly all actives have a fitted effect of over 65% in size
COP TGFb inh = blocks TGF-b signaling in HepG2 COP reporter. shares compounds with TGFb SMAD3 inh. HepG2 COP-GFP TGF-b reporter, GFP fluorescence, 18 h; cells stimulated by added recombinant TGF-beta. Potency, µM (series often up to 46.1 µM), usual class: inhibitors. 1,600 tested, 3% active. AID 720537; further: nearly all actives have a fitted effect of over 70% in size
Large screens that a line does not name were inactive (follow-up assays come after a bar, where shown). The call rests on the fitted dose curve; in most records, active means well fitted curve in the direction sought with a large enough effect; inconclusive means small, poorly fitted or top-dose-only effect, or another doubt; inactive means no such curve, though single readings can be large; an effect the other way counts as inactive or inconclusive.

CC(C)(C)c1ccc(C(=O)Nc2ccc3nc(SCC(=O)N4CCCC4)sc3c2)cc1	TGFb SMAD3 inh inconclusive, GLP-1R inv ag inconclusive (no result: ATXN2 expr inh, GLP-1R agonist, ATXN viability)
COc1cc(O)c2c(c1)/C=C/C[C@H](O)[C@H](O)C(=O)CCC[C@H](C)OC2=O	TGFb SMAD3 inh 2µM | TGFb confirm 8.2µM | HepG2 tox-2 inactive | CCL64 TGFb inh 7.31µM | COP TGFb inh inconclusive
Cc1nn(-c2nccs2)c2c1C(=O)CC(C)(C)C2Br (configuration not stated)	TGFb SMAD3 inh 11.2µM, ATXN2 expr inh inconclusive | TGFb confirm 13µM | HepG2 tox-2 inconclusive | CCL64 TGFb inh inconclusive | COP TGFb inh inactive
CCOCCOC(C)=O	none (no result: TGFb SMAD3 inh, GLP-1R inv ag, HepG2 tox-1)
C=C(C)[C@H]1[C@H]2OC(=O)[C@@H]1[C@]1(O)C[C@H]3O[C@]34C(=O)O[C@H]2[C@@]14C	none (no result: TGFb SMAD3 inh, GLP-1R inv ag, ATXN2 expr inh, GLP-1R agonist, HepG2 tox-1)
C=C(C)[C@@]12OC3(c4ccccc4)O[C@@H]1C1[C@@H]4O[C@]4(CO)[C@@H](O)[C@]4(O)C(=O)C(C)=C[C@H]4[C@@]1(O3)[C@H](C)[C@H]2OC(=O)/C=C/C=C/c1ccccc1 (some centres not stated)	GLP-1R inv ag 2.82µM, ATXN viability inconclusive | TGFb confirm inconclusive | HepG2 tox-2 inconclusive | CCL64 TGFb inh inconclusive | COP TGFb inh inactive
C=C1C(O)[C@@H]2O[C@]3(CC[C@H](/C=C/C(C)[C@@H]4CC(C)=CC5(O[C@H](C[C@@](C)(O)C(=O)O)CCC5O)O4)O3)CC[C@H]2O[C@@H]1C(O)CC(C)[C@H]1OC2(CCCCO2)CCC1C (some centres not stated)	TGFb SMAD3 inh 0.0891µM, ATXN2 expr inh 0.316µM, ATXN viability inconclusive | TGFb confirm 0.0206µM | HepG2 tox-2 0.0517µM | CCL64 TGFb inh 0.082µM | COP TGFb inh inconclusive
COC(=O)C1=C(c2ccc(-c3ccccc3)c(F)c2)C[C@@H]2CC[C@H]1N2C(=O)NCCO	none
COc1cc2c(c(OC)c1OC)-c1ccc(O)cc1C(NC(C)=O)CC2 (configuration not stated)	none
COC(=O)C1=C(c2cccc(C#N)c2)C[C@@H]2CC[C@H]1N2C(=O)NCc1cc(C)oc1C(F)(F)F	none
COC(=O)C1=C(c2ccc(-c3ccccc3)c(F)c2)C[C@@H]2CC[C@H]1N2C(=O)NCc1ccco1	TGFb SMAD3 inh inconclusive, ATXN2 expr inh inconclusive, ATXN viability inconclusive | TGFb confirm 8.2µM | HepG2 tox-2 inconclusive | CCL64 TGFb inh inconclusive | COP TGFb inh inactive
C[C@H]1CCC/C=C/[C@@H]2C[C@H](O)C[C@H]2[C@@H](O)/C=C/C(=O)O1	ATXN2 expr inh inconclusive, ATXN viability inconclusive | TGFb confirm 0.058µM | HepG2 tox-2 0.13µM | CCL64 TGFb inh inconclusive | COP TGFb inh inactive
c1ccc(C2c3ccccc3-n3nncc3CN2CC2CCCCC2)cc1 (configuration not stated)	TGFb SMAD3 inh 11.2µM | TGFb confirm 18.4µM | HepG2 tox-2 inconclusive | CCL64 TGFb inh 25.9µM | COP TGFb inh inactive
C[C@](O)(CS(=O)(=O)c1ccc(F)cc1)C(=O)Nc1ccc(C#N)c(C(F)(F)F)c1	ATXN2 expr inh inconclusive (no result: TGFb SMAD3 inh, GLP-1R inv ag, HepG2 tox-1, ATXN viability)
O=C1NC[C@H](CCCCN2C[C@@H](Cc3ccccc3)N(CCC3CCCCC3)C(=O)C2=O)N(CCC2CCCCC2)C1=O	none (no result: TGFb SMAD3 inh, HepG2 tox-1)
CC(O)=C(C#N)C(=O)Nc1cc(Br)ccc1Br	none (no result: TGFb SMAD3 inh, GLP-1R inv ag, GLP-1R agonist, HepG2 tox-1, ATXN viability)
Cc1nc2ccccc2c(=O)n1-c1nccs1	none
CCCCC[C@H]1CCCCC[C@@H](O)C[C@@H](O)[C@@H](O)/C=C/C(=O)O1	none (no result: TGFb SMAD3 inh, HepG2 tox-1)
CCC1C(c2cc(OC)c(OC)c(OC)c2)c2cc3c(cc2OC1N1CCCC1)OCO3 (configuration not stated)	TGFb SMAD3 inh 10µM, GLP-1R inv ag inconclusive, ATXN viability inconclusive | TGFb confirm inconclusive | HepG2 tox-2 inactive | CCL64 TGFb inh inconclusive | COP TGFb inh inactive
O=C(C1CCCCC1)N1Cc2ccccc2-n2nncc2C1	none
COc1cc2c(c(OC)c1OC)-c1ccc(O)cc1[C@@H](NC(C)=O)CC2	TGFb SMAD3 inh inconclusive, ATXN viability inconclusive | TGFb confirm inconclusive | HepG2 tox-2 inactive | CCL64 TGFb inh 0.517µM | COP TGFb inh inconclusive
COC(=O)C1=C(c2ccc(-c3ccccc3)c(F)c2)C[C@@H]2CC[C@H]1N2C(=O)NCc1cc(C)oc1C(F)(F)F	TGFb SMAD3 inh 1.58µM, GLP-1R inv ag 3.55µM, ATXN2 expr inh inconclusive, ATXN viability inconclusive | TGFb confirm inconclusive | HepG2 tox-2 inactive | CCL64 TGFb inh inconclusive | COP TGFb inh inactive
COC(=O)C1=C(c2ccc(F)cc2OCc2ccccc2)C[C@@H]2CC[C@H]1N2C(=O)NCc1ccccc1	TGFb SMAD3 inh inconclusive, GLP-1R inv ag inconclusive, ATXN2 expr inh inconclusive, ATXN viability inconclusive
COc1cccc(NC(=O)C2CCN(S(=O)(=O)c3cc(-c4noc(C)n4)ccc3C)CC2)c1	TGFb SMAD3 inh inconclusive, GLP-1R inv ag inconclusive (no result: GLP-1R agonist)
COC(=O)C1=C(c2ccc(F)cc2OCc2ccccc2)C[C@@H]2CC[C@H]1N2C(=O)NCc1ccccc1OC	TGFb SMAD3 inh inconclusive, GLP-1R inv ag inconclusive, ATXN viability inconclusive | TGFb confirm inconclusive | HepG2 tox-2 inactive | CCL64 TGFb inh inconclusive | COP TGFb inh inactive
CC1=C(O)C(=O)C=C2C1=CC=C1C2(C)CCC2(C)C3CC(C)(C(=O)O)CCC3(C)CCC12C (configuration not stated)	TGFb SMAD3 inh 2µM, GLP-1R inv ag inconclusive, ATXN2 expr inh 4.47µM, HepG2 tox-1 3.16µM, ATXN viability 5.62µM
